Hit rate of the full screen: of about 330,000 compounds, about 20 (0.006%) were called active. Roughly 1% stayed inconclusive and do not appear here. This is one part of a sample in which actives are shown more often than they occur. The call rests on the fitted dose curve; in most records, active means well fitted inhibition curve with a large enough effect; inconclusive means small, poorly fitted or top-dose-only effect, or effect the other way; inactive means flat fitted curve, though single readings scatter.
Target: Protein phosphatase EYA2 (Homo sapiens) (UniProt O00167)
Sequence (O00167 whole entry, looked up): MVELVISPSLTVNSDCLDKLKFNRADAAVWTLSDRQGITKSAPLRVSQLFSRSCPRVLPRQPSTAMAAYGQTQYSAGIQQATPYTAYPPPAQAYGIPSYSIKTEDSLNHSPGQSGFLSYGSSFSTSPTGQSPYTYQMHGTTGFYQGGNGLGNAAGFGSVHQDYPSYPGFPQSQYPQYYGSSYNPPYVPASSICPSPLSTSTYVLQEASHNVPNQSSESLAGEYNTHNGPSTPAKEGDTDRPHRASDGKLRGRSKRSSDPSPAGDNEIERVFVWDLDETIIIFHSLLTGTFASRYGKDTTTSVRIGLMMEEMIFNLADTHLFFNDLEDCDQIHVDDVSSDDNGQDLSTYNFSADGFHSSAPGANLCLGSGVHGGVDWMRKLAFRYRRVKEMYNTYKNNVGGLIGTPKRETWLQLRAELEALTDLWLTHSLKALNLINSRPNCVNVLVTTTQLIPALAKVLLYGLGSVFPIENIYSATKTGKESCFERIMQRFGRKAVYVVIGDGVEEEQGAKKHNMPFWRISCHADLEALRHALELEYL
Assay: qHTS Assay for Inhibitors of the Phosphatase Activity of Eya2
Settings: recombinant Eya2, OMFP fluorescence dephosphorylation (OMFP is methylfluorescein phosphate); series mostly up to 76.9 µM
Text: The Eya family of proteins are essential co-activators of the Six1 transcription factor. Six1 is a developmental gene that is abnormally re-expressed in a large percentage of breast cancers. This over-expression plays a causal role in the initiation and metastatic development of breast cancers. The Eya family of proteins was also found to contain a unique HAD phosphatase domain with protein tyrosine phosphatase activity which can potentially play a role in Six1-mediated breast tumorigenesis. […] We have developed and optimized a 1536 well fluorescence-based HTS assay targeting the phosphatase activity of Eya2. Inhibitors found against Eya2 could serve as potential therapeutic tools to inhibit Six1-mediated breast tumorigenesis and to increase the efficiency of radiation and certain chemo therapy. These inhibitors could also be used as chemical probes to study the function of Eya2's phosphatase activity and its role in Six1-mediated breast tumorigenesis.
The Eya2 enzyme was kindly provided by the laboratory of Dr. Rui Zhao. The 3-O-methyl-fluorescein phosphate (OMFP) substrate and all buffer reagents were purchased from Sigma Aldrich. qHTS Assay Setup: 1. Buffer- 50 mM HEPES pH 7.5, 50 mM NaCl, 5 uM MgCl2, 0.05% BSA, 1 mM DTT. 2. OMFP Stock- 10 mM solution prepared in 100% DMSO and stored in single use aliquots at -20C. Assay Procedure- 1. Dispense 1.5 ul per well of Eya2 at 0.2 uM in black medium binding 1536 well Greiner plate 2. Transfer 23 nl of compound and control compound (EGTA) to plate 3. Incubate at ambient for 10 minutes 4. Dispense 1.5 ul per well of OMFP at 50 uM 5. Incubate at ambient for 10 minutes 6. Read on ViewLux using Excitation = 485 nm, Emission = 525 nm

activity, negative = inhibition, inactive:
CCCCn1c(N)c(N(CC(C)C)C(=O)c2ccc(Br)o2)c(=O)[nH]c1=O
Cc1nnnn1/C(=C\c1ccccc1)C(=O)OCC(=O)N1CC2(C)CC1CC(C)(C)C2 (stereo not drawn)
O=S(=O)(Nc1ccccc1Cl)c1cccc2nsnc12
CN(Cc1nc2ccc(F)cc2[nH]1)Cc1nc(CC2CC2)no1
O=C(CS(=O)(=O)c1ccc(C(F)(F)F)cn1)NNC(=O)c1ccccc1
CN(C)N(C)C(=O)C(O)(c1ccccc1)c1ccccc1
CC(=O)N1CCN(c2ccccc2NC(=S)NC(=O)c2cc3ccccc3o2)CC1
CCOc1ncccc1C(=O)NNC(=O)c1cccc(S(=O)(=O)Nc2ccccc2OC)c1
N#C/C(=C\N1CCOCC1)S(=O)(=O)c1ccc(Cl)cc1
COc1ccc(-c2nc(CS(=O)(=O)CC(=O)NCc3cccc(Br)c3)c(C)o2)cc1
CSCCC(NS(=O)(=O)c1ccc2c(c1)oc(=O)n2C)C(=O)NCc1ccccc1 (stereo not drawn)
C#CCOCCOCCOCCNc1nc(N2CCN(C(=O)CCCCCCCCCCNC(=O)[C@H](CCCCN)n3cc(C)nn3)CC2)nc(N2CCN(C(=O)CCCCCCCCCCNC(=O)[C@H](CO)n3cc(CCCSC)nn3)CC2)n1
COc1cc(NC(=O)c2ccccc2NS(=O)(=O)c2ccc(Cl)s2)cc(OC)c1
O=C(CN1CCN(S(=O)(=O)c2ccc3ccccc3c2)CC1)NC(=O)NC1CCCCC1
CC(C)NC(=O)NCCCCCCS(C)=O (stereo not drawn)
CCC(=O)Nc1cc(C(F)(F)F)ccc1N1CCCC1
O=C(Nc1ccc(OCC(=O)N2CCOCC2)cc1)c1cc(F)c(F)cc1Cl
Cc1ccc(OCc2nnc(NC(=O)OCC(C)C)s2)cc1
Cc1ccc(S(=O)(=O)N2CCC(Oc3ccc(-n4cnnn4)cc3)CC2)cc1
COC(=O)[C@]1(Cc2ccccc2)N[C@H](CN(C)S(=O)(=O)c2ccc(OC(F)(F)F)cc2)[C@@H]2C(=O)N(Cc3ccccc3)C(=O)[C@@H]21
CN1CCN(C(=O)c2ccccc2NC(=O)COc2ccccc2Cl)CC1
CCN(CC(=O)NC1CCS(=O)(=O)C1)S(=O)(=O)c1ccccc1 (stereo not drawn)
Cc1cccc(C)c1NC(=O)C1CCCN1C(=O)OC(C)(C)C (stereo not drawn)
CCN(CC)C(=O)Oc1ccc(Br)cc1C(=O)Nc1ccc(F)c(Cl)c1
CN(C)S(=O)(=O)c1ccc(N2CCCC2)c(C(=O)NCc2ccccc2)c1
NC(=O)C1CCCN(CC(=O)N2CCN(c3ccccc3)CC2)C1 (stereo not drawn)
COC(C)(C)[C@]12CC(O)(C(C)C)ON1[C@H]1CCCCC1N2O (stereo partly drawn)
Cc1cccc(C)c1NC(=S)N1CCCCCC1
CC[C@@]1(C(=O)OC)N[C@H](CN(C)C(C)=O)[C@@H]2C(=O)N(C)C(=O)[C@@H]21
O=C(CSc1ccccc1F)NC1CCS(=O)(=O)C1 (stereo not drawn)
CC1CCN(S(=O)(=O)c2ccc3[nH]c(=O)ccc3c2)CC1
Cc1ccc(NC(=O)N2CCSc3ccccc32)cc1
Cc1ccc(CCn2c3c(c4ccccc42)CN(C)CC3)cn1
